Nrf2 ARE act – activators of Nrf2 (ARE) signaling | Potency, µM (titrated, usually from 46.1 µM), without a hit: top-dose activation, actives largely listed as activators | AREc32 ARE-luciferase reporter (MCF7-derived line), luminescence, 24 h | actives 0.31% (n = 410,000) | AID 624171; also: potency is read from the fitted curve at half-maximal effect; % of control where 0% means no effect; nearly all actives have a fitted effect of over 65% in size
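Nrf2 activation is followed as ARE-luciferase induction in the AREc32 line after one day of compound treatment; luminescence is read with Steady-Glo.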
TCR act – activators of T cell receptors; primary human leukocytes, anti-CD3, IL-2 HTRF, 48 h; Potency, µM (highest dose often 9.22 µM), for inactives: at the highest dose activation of IL-2 secretion, usual class: activators; 330,000 tested, under 10 active; AID 504894; also: % of control where 0% means no effect
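IL-2 produced over 48 hr by a-CD3 bead-stimulated primary human leukocytes exposed to compounds was detected with a homogeneous time-resolved FRET immunoassay, 665nm acceptor signal after 320nm excitation.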
AT treatment – potential ataxia-telangiectasia treatment; F2112 A-T fibroblasts, KAP-1 phosphorylation AlphaLISA; neocarzinostatin DNA damage 30 min before lysis; Potency, µM (doses to about 57.5 µM), inactives show top-dose activation, actives largely listed as activators; actives 0.19% (n = 320,000); AID 485349; also: potency is read from the fitted curve at half-maximal effect; % of control where 0% means no effect; nearly all actives have a fitted effect of over 45% in size
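hTERT-immortalized A-T patient fibroblasts (F2112), 500 cells/well in OPTI-MEM, 1% FBS, got compounds for 60 min, then NCS for 30 min at 37C. Lysates were then assayed for phospho-KAP-1 by AlphaLISA (anti-pKAP1 donor, anti-KAP1 acceptor beads), 6 hr at 25C.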
A549 tox – A549 cytotoxicity, counter-screen for Nrf2 inhibitors | A549 ARE-Fluc cells, CellTiter-Fluor viability, 18-24 h | Potency, µM (series often up to 46 µM), inactives show at the top dose activity change, negative = cytotoxicity, most hits filed as inhibitors | actives 0.16% (n = 390,000); also: potency is read from the fitted curve at half-maximal effect; % is scaled to controls: 0 for no effect and ±100 for the full control effect
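A549 ARE_Fluc cells in 5% FBS OPTI-MEM were exposed to compounds in concentration-response for 18-24 h at 37 deg C. Viability was read by CellTiter-Fluor fluorescence (Ex 405/Em 525) after 30 min, before the luciferase read.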
Nrf2 block – blocks Nrf2 signaling; A549 ARE-Fluc reporter, luciferase luminescence, 18-24 h; actives 2.1% (n = 360,000); Potency, µM (top dose mostly 46 µM), for inactives: at the highest dose activity change, negative = inhibition, actives largely listed as inhibitors; also: potency is read from the fitted curve at half-maximal effect; % is scaled to controls: 0 for no effect and ±100 for the full control effect; nearly all actives have a fitted effect of over 60% in size
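Two sequential reads on A549 ARE_Fluc cells exposed to compound for 18-24 h: a CellTiter-Fluor fluorescence read for viability, then a luciferase luminescence read for Nrf2/ARE activity.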
CCT modulator – changes cytosolic chaperonin activity; activity change, % (test concentration not listed), hits read low; purified chaperonin ATPase assay, HTRF ADP detection, 30 min; actives 0.3% (n = 360,000); AID 651819; in the data active = activity change below about -30%; also: % is scaled to controls: 0 for no effect and ±100 for the full control effect
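TRiC at 40 or 20 nM final (batch-dependent) in 30 mM Tris pH 7.4, 100 mM KCl, 5 mM MgCl2, 1 mM DTT, with compound at single 76 uM and 10 uM ATP, 30 min at 37 deg C. ADP detected by HTRF Transcreener, 665/615 ratio.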
Numbers without * were called inactive; ? = inconclusive; . = no result given; [ ] = dose if it differs, or a comment. In the library only some 2.6% were active in any assay of this set; here they are far more common. Unless noted, calls follow the shape of the dose curve; as a rule, active = well fitted curve in the direction sought with a large enough effect; inconclusive = small, poorly fitted or top-dose-only effect, or another doubt; inactive = no such curve, though single readings can be large; an effect the other way counts as inactive or inconclusive.

SMILES	Nrf2 ARE act	TCR act	AT treatment	A549 tox	Nrf2 block	CCT modulator
COc1cc2c(cc1NC(=O)c1ccc(C)c([N+](=O)[O-])c1)oc1ccccc12	4%	2%[46.1 µM]	5%	4%	-4%	0
CC(C)CC(=O)NC(=S)Nc1nc(-c2cccc3ccccc23)cs1	4%	-1%	9%	?	26µM*	-7
O=C(Nc1ccc(S(=O)(=O)N(Cc2ccccc2)c2ccccc2)cc1)c1ccccc1F	-1%	.	.	0%	6%	.
Cc1c(/C=C(\C#N)C(=O)Nc2cccc(Cl)c2)c2ccccc2n1Cc1ccccc1	0%	.	.	?	8.2µM*	.
Cc1cccc(NS(=O)(=O)c2ccc3c(c2)CCN3C(=O)CCC(=O)O)c1	0%	3%	0%	5%	1%	0
COc1ccc(/C=N/NC(=O)c2cccc([N+](=O)[O-])c2)cc1OC(=O)c1ccc(C)cc1	0%	-1%	-5%	?	21µM*	-2
O=C(CCCCCn1c(=S)[nH]c2ccc(N3CCOCC3)cc2c1=O)NCc1ccc2c(c1)OCO2	-1%	.	3%	-12%	-15%	-57*
CN(C(=O)c1nc(-c2cccc(F)c2)n2c1CCCCC2)c1ccccc1F	4%	.	.	10%	?	.
CCOc1ccc(Oc2ccccc2NC(=O)CN2C(=O)NC3(CCCC3)C2=O)cc1	0%	-3%	-6%	1%	-5%	2
C=CCn1c(SCC(=O)Nc2sccc2C(N)=O)nc2sc(CC)cc2c1=O	15%	1%	2%	?	15µM*	0
O=C(O)c1cccc(N2C(=O)C3CC=CCC3C2=O)c1 (stereo not given)	0%	-2%[46.1 µM]	-2%	-3%	7%	-3
Cc1ccc(C)c(CSc2nc3ncccc3[nH]2)c1	9%	.	.	-11%	-13%	.
N#C/C(=C\c1ccccn1)c1nc2ccccc2s1	18µM*	-8%	7%	-1%	?	0
CSC1=NSC2=NC(=O)/C(=C/c3coc4ccccc4c3=O)C(=N)N12	26%	-13%[46.1 µM]	2%	2%	-2%	-4
Brc1cccc(-c2nc(-c3ccncc3)no2)c1	11µM*	1%	17%	9%	.	1
CC(=O)c1cccc(NC(=O)COC(=O)c2ccccc2C)c1	3%	2%	-5%	-7%	4%	-1
O=C(Nc1ccc(S(=O)(=O)N2CCCC2)cc1)c1ccc(Cl)nc1	1%	2%	-2%	1%	?	-3
CCCCC(=O)/C=C/n1c(=S)oc2ccccc21	10µM*	4%	-1%	-4%	?	-4
CN(C(=O)c1ccc(NC(=O)Cc2ccc(NC(=O)C3CCCN(C(=O)CCc4ccccc4)C3)cc2)cc1)C1CCCC1 (stereo not given)	4%	-3%	.	-6%	23µM*	0
COc1ccc(C(=O)NNC(=O)C(=O)Nc2ccc(C)c(Cl)c2)cc1	0%	2%	?	?	5.8µM*	2
CSc1ncc(C(=O)N2CCN(c3cccc(Cl)c3)CC2)c(C)n1	1%	.	.	3%	-5%	.
CC(C)N(C(=O)CSc1nc(Cc2ccccc2)nc2ccccc12)C(C)C	2%	-5%	1%	3%	18µM*	-2
COc1cc(C2C(C(=O)Nc3ccccc3C)=C(C)Nc3nc(SCc4cc(C)ccc4C)nn32)ccc1O (stereo not given)	1%	.	.	?	16µM*	.
CC(NC(=O)Cn1cnnn1)C12CC3CC(CC(C3)C1)C2 (stereo not given)	0%	0%	8%	-5%	17%	-91*
Brc1cc(Br)c2ncnc(N3CCCCC3)c2c1	0%	-33%	6%	?	26µM*	-4
CCOC(=O)N1CCN(C(=O)c2oc3ccc(S(=O)(=O)N4CCCCC4)cc3c2C)CC1	-1%	2%	-4%	3%	?	-1
